Values joined by “and” are separate entries in the source; they are usually repeats but may differ in a detail not shown here. Equal entries are not always repeated. Results filed as inconclusive are left out. Active and inactive are the calls of the source. Unless noted, calls follow the shape of the dose curve; as a rule, active = well fitted inhibition curve with a large enough effect; inconclusive = small, poorly fitted or top-dose-only effect; inactive = flat fitted curve, though single readings scatter.

Voltage-gated inwardly rectifying potassium channel KCNH2 (Homo sapiens), sequence (Q12809 whole entry, looked up): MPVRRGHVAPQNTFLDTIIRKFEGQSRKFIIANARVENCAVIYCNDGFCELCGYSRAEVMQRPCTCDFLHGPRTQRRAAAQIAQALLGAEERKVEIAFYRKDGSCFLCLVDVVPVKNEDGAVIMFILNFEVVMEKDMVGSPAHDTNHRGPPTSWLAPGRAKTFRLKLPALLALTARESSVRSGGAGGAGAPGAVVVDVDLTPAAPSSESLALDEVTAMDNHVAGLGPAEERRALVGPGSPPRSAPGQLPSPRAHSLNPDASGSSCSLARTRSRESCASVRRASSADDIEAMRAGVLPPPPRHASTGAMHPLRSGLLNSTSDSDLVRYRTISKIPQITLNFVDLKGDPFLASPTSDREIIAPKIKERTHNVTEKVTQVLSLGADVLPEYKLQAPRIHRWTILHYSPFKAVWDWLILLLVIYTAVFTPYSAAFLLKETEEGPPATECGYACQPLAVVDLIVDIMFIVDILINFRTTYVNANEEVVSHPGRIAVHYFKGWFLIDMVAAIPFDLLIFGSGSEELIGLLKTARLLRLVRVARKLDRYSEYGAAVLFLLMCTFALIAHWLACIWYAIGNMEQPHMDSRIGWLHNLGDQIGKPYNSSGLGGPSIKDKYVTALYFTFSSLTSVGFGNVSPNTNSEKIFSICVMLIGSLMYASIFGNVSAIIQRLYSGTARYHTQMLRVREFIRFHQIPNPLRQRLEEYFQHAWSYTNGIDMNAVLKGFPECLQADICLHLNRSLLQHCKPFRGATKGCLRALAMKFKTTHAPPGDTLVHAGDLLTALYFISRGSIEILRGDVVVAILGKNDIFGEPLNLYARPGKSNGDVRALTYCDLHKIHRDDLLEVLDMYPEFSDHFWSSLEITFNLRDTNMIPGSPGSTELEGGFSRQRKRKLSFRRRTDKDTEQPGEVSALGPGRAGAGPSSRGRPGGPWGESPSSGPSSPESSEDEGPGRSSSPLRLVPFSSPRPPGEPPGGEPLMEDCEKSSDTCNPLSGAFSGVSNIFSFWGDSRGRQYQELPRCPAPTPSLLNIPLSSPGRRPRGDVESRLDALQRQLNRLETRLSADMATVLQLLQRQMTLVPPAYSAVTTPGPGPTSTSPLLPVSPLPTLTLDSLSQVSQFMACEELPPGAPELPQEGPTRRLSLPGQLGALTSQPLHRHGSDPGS

The target in one assay is Voltage-gated inwardly rectifying potassium channel KCNH2 (Homo sapiens) (UniProt Q12809). In words: qHTS Assay for Small Molecule Inhibitors of the Human hERG Channel Activity (AID 588834).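 Also: top concentration of the series differs between compounds; % is scaled to controls: 0 for no effect and ±100 for the full control effect; lower thallium flux fluorescence means stronger hERG block; nearly all actives have a fitted effect of over 50% in size.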 The following applies: U2OS BacMam hERG, FluxOR thallium flux fluorescence; series mostly up to 92.2 µM. The gist of the method:
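Thallium-flux (FluxOR) read-out on FDSS: fluorescence read 10 s before and 2 min after stimulation buffer. hERG-BacMam-transduced U2OS cells, compound exposure about 10 min. AC50 by standard Hill equation.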
With `O=[N+]([O-])c1ccc(NCCO)c(OCCO)c1`, the Potency entry is “inactive”.

`ClC/C=C/CCl`: the Potency entry is “inactive”.

Consider `Cc1cscn1`, for which the Potency result was “inactive”.

Consider `CCCCCCCN`, for which the Potency entry was “inactive”.

As to `CC(C)(O)CCC(C)(C)O`, the Potency entry was “inactive”.

As for `Nc1cccc(S(=O)(=O)O)c1`, the Potency entry was “inactive”.

For `O=Cc1c(Cl)cccc1Cl`, the Potency result was “inactive”.

For the compound `Oc1c(Cl)ccc(Cl)c1Cl`, the Potency result is “inactive”.

In the case of `COC(=O)CCCC(=O)OC`, the Potency entry is “inactive”.

In the case of `O=c1[nH][nH]c(=O)c2cc([N+](=O)[O-])ccc12`, the Potency entry is “inactive”.

Take `C=Cc1ccccn1`: the Potency result was “inactive”.

As for `Nc1ccc([N+](=O)[O-])c(N)c1`, the Potency result was “inactive”.

On to `Nc1cccc(N)c1`, for which the Potency entry is “inactive”.

With `CSc1ccc(C=O)cc1`, the Potency entry is “inactive”.

As to `Cc1ccc([N+](=O)[O-])c(N)c1`, the Potency result was “inactive”.

With `COc1ccc(N)c(OC)c1`, the Potency result was “inactive”.

Regarding `C=CCCCC`, the Potency result is “inactive”.

For the compound `C=CC(=O)NC(C)C`, the Potency result was “inactive”.

Take `C/C(C=O)=C/c1ccccc1`: the Potency result is “inactive”.

In the case of `CCCCCCCCN`, the Potency entry is “inactive”.

With `C=CCCC`, the Potency entry is “inactive”.

Consider `C=CCCCCCC`, for which the Potency entry is “inactive”.

For the compound `Cc1ccccc1C=O`, the Potency entry is “inactive”.

`CCN(CC)c1cccc(O)c1`: the Potency entry is “inactive”.

Take `Cc1c(N)cccc1N`: the Potency entry is “inactive”.

Regarding `CC(=C/C=C/C(C)=C/C=C/C=C(C)/C=C/C=C(C)/C=C/C(=O)O)/C=C/C(=O)O`, the Potency result is “inactive”.

Consider `Fc1ccccc1`, for which the Potency result is “inactive”.

Regarding `NC(=S)NNC(N)=S`, the Potency result was “inactive”.

For `CCNc1cc(O)ccc1C`, the Potency entry is “inactive”.

Consider `Cc1ccc(C#N)cc1`, for which the Potency entry is “inactive”.

For `c1ccc2n[nH]nc2c1`, the Potency entry was “inactive”.

Regarding `Nc1cccc2c(=O)[nH][nH]c(=O)c12`, the Potency result was “inactive”.

As for `Cc1c(N)cccc1[N+](=O)[O-]`, the Potency result is “inactive”.

In the case of `O=C1OC(=O)c2c(Br)c(Br)c(Br)c(Br)c21`, the Potency result is “inactive”.

Regarding `CCCCC/C=C/C=C/C=O`, the Potency entry was “inactive”.

`O=Cc1cccc(Br)c1`: the Potency result is “inactive”.

Regarding `O=Cc1ccc(CO)o1`, the Potency entry was “inactive”.

With `C=CCn1c(=O)n(CC=C)c(=O)n(CC=C)c1=O`, the Potency entry is “inactive”.

On to `CCCCCCCCCCCCC1CO1` (stereo unspecified), for which the Potency entry was “inactive”.

Take `Cc1ccc(C(=O)O)cc1`: the Potency result was “inactive”.

System in a further assay: not listed separately
Nature of the assay: qHTS assay for small molecule activators of the p53 signaling pathway (AID 651743; active = well fitted activation curve with a large enough effect in the signal ratio, not every such curve was filed as active; the % refers to the signal ratio; also: % of control where 0% means no effect). The following applies: HCT-116 p53RE-bla, beta-lactamase FRET ratio, 16 h; active compounds read high. The gist of the method: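 Following 16 hours of compound exposure at 37 C, HCT-116 cells bearing the p53RE-bla reporter were loaded with LiveBLAzer B/G FRET substrate for 2 hours at room temperature and fluorescence intensity was recorded.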
Background: In qHTS, concentration-response curves come from the screen itself.
For the compound `O=[N+]([O-])c1ccc(NCCO)c(OCCO)c1`, the activation was -3% (inactive).

As to `ClC/C=C/CCl`, the activation was -2.54% (inactive).

Consider `CCCCCCCN`, for which the activation is -0.0412% (inactive).

As for `CC(C)(O)CCC(C)(C)O`, the activation was -3.36% (inactive).

For `O=Cc1c(Cl)cccc1Cl`, the activation is -2.41% (inactive).

Regarding `Oc1c(Cl)ccc(Cl)c1Cl`, the activation is 1.05% (inactive).

For `COC(=O)CCCC(=O)OC`, the activation is -1.04% (inactive).

Turning to `O=c1[nH][nH]c(=O)c2cc([N+](=O)[O-])ccc12`, the activation was -3.95% (inactive).

For `C=Cc1ccccn1`, the activation was -2.17% (inactive).

In the case of `Nc1ccc([N+](=O)[O-])c(N)c1`, the activation was -5.74% (inactive).

For `Nc1cccc(N)c1`, the activation was -1.04% (inactive).

In the case of `Cc1ccc([N+](=O)[O-])c(N)c1`, the activation is -3.31% (inactive).

As for `COc1ccc(N)c(OC)c1`, the activation was 1.84% (inactive).

For the compound `C=CCCCC`, the activation is 0.701% (inactive).

In the case of `C=CC(=O)NC(C)C`, the activation was -0.785% (inactive).

For the compound `C=CCCC`, the activation was -0.508% (inactive).

For `C=CCCCCCC`, the activation was -2.89% (inactive).

Turning to `CCN(CC)c1cccc(O)c1`, the activation was -0.279% (inactive).

Turning to `CC(=C/C=C/C(C)=C/C=C/C=C(C)/C=C/C=C(C)/C=C/C(=O)O)/C=C/C(=O)O`, the activation was -0.825% (inactive).

For `CCNc1cc(O)ccc1C`, the activation was -1.04% (inactive).

As to `c1ccc2n[nH]nc2c1`, the activation was -4.32% (inactive).

For the compound `Cc1c(N)cccc1[N+](=O)[O-]`, the activation was -0.892% (inactive).

Consider `O=Cc1cccc(Br)c1`, for which the activation is -0.251% (inactive).

As to `O=Cc1ccc(CO)o1`, the activation was -2.06% (inactive).

`C=CCn1c(=O)n(CC=C)c(=O)n(CC=C)c1=O`: the activation is 0.0041% (inactive).

For the compound `Cc1ccc(C(=O)O)cc1`, the activation is -5.46% (inactive).

System in a further assay: not listed separately
Nature of the assay: qHTS assay for small molecule activators of the nuclear factor-kappa B (NF-kB) signaling pathway (AID 651749; active = well fitted activation curve with a large enough effect in the signal ratio; the % refers to the signal ratio; also: % of control where 0% means no effect). The following applies: NF-kB-bla ME-180 cells, beta-lactamase FRET ratio, 16 h; active compounds read high. The gist of the method: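 In this qHTS format, compounds acting as activators increase NF-kB-driven beta-lactamase in ME-180 cells, measured as disrupted FRET after 16 hr exposure at 37C and 5% CO2.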
Regarding `Cc1cscn1`, the activation is -0.548% (inactive).

Consider `Nc1cccc(S(=O)(=O)O)c1`, for which the activation was -0.968% (inactive).

With `O=Cc1c(Cl)cccc1Cl`, the activation is -0.578% (inactive).

For `COC(=O)CCCC(=O)OC`, the activation was -0.14% (inactive).

As to `O=c1[nH][nH]c(=O)c2cc([N+](=O)[O-])ccc12`, the activation was 0.392% (inactive).

In the case of `Nc1ccc([N+](=O)[O-])c(N)c1`, the activation was 0.47% (inactive).

As to `Nc1cccc(N)c1`, the activation was -0.628% (inactive).

Turning to `CSc1ccc(C=O)cc1`, the activation was 0.0922% (inactive).

On to `Cc1ccc([N+](=O)[O-])c(N)c1`, for which the activation is -0.448% (inactive).

For the compound `C=CCCCC`, the activation is 0.582% (inactive).

Consider `C=CC(=O)NC(C)C`, for which the activation is 0.588% (inactive).

On to `C/C(C=O)=C/c1ccccc1`, for which the activation was -1.45% (inactive).

Turning to `CCCCCCCCN`, the activation is -1.11% (inactive).

Take `C=CCCC`: the activation is -0.388% (inactive).

`CCN(CC)c1cccc(O)c1`: the activation was 0.251% (inactive).

For the compound `Cc1c(N)cccc1N`, the activation was -1.33% (inactive).

With `CC(=C/C=C/C(C)=C/C=C/C=C(C)/C=C/C=C(C)/C=C/C(=O)O)/C=C/C(=O)O`, the activation was -0.299% (inactive).

For the compound `Fc1ccccc1`, the activation was 0.343% (inactive).

Take `NC(=S)NNC(N)=S`: the activation is -0.0609% (inactive) and -1.04% (inactive).

Take `Cc1ccc(C#N)cc1`: the activation was 0.0681% (inactive).

Regarding `c1ccc2n[nH]nc2c1`, the activation is 1% (inactive).

As for `Nc1cccc2c(=O)[nH][nH]c(=O)c12`, the activation is 0.176% (inactive).

Turning to `O=C1OC(=O)c2c(Br)c(Br)c(Br)c(Br)c21`, the activation was 0.149% (inactive) and 3.05% (inactive).

In the case of `CCCCC/C=C/C=C/C=O`, the activation was -1.4% (inactive) and -2.02% (inactive).

`CCCCCCCCCCCCC1CO1` (stereo unspecified): the activation is 0.702% (inactive).

For the origin of these results see PubChem BioAssay (NCATS).
